Test results as given in ChEMBL document CHEMBL2218924, “A broad activity screen in support of a chemogenomic map for kinase signalling research and drug discovery” (Biochem J, 2013).

How the values were obtained:
[1] = biological target: T1, Serine/threonine-protein kinase NLK (Homo sapiens) (UniProt Q9UBE8); details: at 1 µM
T1 sequence (whole entry): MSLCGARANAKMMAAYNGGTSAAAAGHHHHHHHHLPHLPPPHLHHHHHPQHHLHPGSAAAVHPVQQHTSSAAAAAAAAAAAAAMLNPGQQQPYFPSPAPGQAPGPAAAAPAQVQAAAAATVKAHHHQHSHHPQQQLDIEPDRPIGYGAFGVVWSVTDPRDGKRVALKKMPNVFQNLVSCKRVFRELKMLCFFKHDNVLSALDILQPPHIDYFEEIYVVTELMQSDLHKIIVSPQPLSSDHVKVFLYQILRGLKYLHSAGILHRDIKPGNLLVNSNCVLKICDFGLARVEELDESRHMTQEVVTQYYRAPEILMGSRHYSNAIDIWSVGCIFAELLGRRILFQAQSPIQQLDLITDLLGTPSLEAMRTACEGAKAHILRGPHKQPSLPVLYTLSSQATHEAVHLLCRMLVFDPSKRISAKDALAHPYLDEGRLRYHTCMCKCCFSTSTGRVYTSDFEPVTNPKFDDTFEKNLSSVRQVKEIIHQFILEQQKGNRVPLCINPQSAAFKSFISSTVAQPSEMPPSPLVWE

[2] = biological target: T1, Serine/threonine-protein kinase NLK (Homo sapiens); details: at 10 µM
[3] = biological target: Serine/threonine-protein kinase PAK 4 (Homo sapiens) (UniProt O96013); details: at 10 µM
[4] = biological target: Serine/threonine-protein kinase PAK 6 (Homo sapiens) (UniProt Q9NQU5); details: at 1 µM
[5] = biological target: Serine/threonine-protein kinase PAK 6 (Homo sapiens) (UniProt Q9NQU5); details: at 10 µM
[6] = biological target: PAS domain-containing serine/threonine-protein kinase (Homo sapiens) (UniProt Q96RG2); details: at 10 µM
[7] = biological target: Activated CDC42 kinase 1 (Homo sapiens) (UniProt Q07912); details: at 10 µM
[8] = biological target: ALK tyrosine kinase receptor (Homo sapiens) (UniProt Q9UM73); details: at 1 µM
[9] = biological target: ALK tyrosine kinase receptor (Homo sapiens) (UniProt Q9UM73); details: at 10 µM
[10] = biological target: PAS domain-containing serine/threonine-protein kinase (Homo sapiens) (UniProt Q96RG2); details: at 1 µM
[11] = biological target: Serine/threonine-protein kinase Nek6 (Homo sapiens) (UniProt Q9HC98); details: at 1 µM
[12] = biological target: Serine/threonine-protein kinase Nek6 (Homo sapiens) (UniProt Q9HC98); details: at 10 µM
[13] = biological target: Serine/threonine-protein kinase Nek7 (Homo sapiens) (UniProt Q8TDX7); details: at 1 µM
[14] = biological target: Serine/threonine-protein kinase Nek7 (Homo sapiens) (UniProt Q8TDX7); details: at 10 µM
[15] = biological target: Serine/threonine-protein kinase PAK 2 (Homo sapiens) (UniProt Q13177); details: at 1 µM
[16] = biological target: Serine/threonine-protein kinase PAK 2 (Homo sapiens) (UniProt Q13177); details: at 10 µM
[17] = biological target: Serine/threonine-protein kinase PAK 4 (Homo sapiens) (UniProt O96013); details: at 1 µM
[18] = biological target: Serine/threonine-protein kinase PAK 5 (Homo sapiens) (UniProt Q9P286); details: at 1 µM
[19] = biological target: Serine/threonine-protein kinase PAK 5 (Homo sapiens) (UniProt Q9P286); details: at 10 µM
[20] = biological target: Activated CDC42 kinase 1 (Homo sapiens) (UniProt Q07912); details: at 1 µM

PAS domain-containing serine/threonine-protein kinase (Homo sapiens), sequence (Q96RG2 whole entry, the tested form may be a part): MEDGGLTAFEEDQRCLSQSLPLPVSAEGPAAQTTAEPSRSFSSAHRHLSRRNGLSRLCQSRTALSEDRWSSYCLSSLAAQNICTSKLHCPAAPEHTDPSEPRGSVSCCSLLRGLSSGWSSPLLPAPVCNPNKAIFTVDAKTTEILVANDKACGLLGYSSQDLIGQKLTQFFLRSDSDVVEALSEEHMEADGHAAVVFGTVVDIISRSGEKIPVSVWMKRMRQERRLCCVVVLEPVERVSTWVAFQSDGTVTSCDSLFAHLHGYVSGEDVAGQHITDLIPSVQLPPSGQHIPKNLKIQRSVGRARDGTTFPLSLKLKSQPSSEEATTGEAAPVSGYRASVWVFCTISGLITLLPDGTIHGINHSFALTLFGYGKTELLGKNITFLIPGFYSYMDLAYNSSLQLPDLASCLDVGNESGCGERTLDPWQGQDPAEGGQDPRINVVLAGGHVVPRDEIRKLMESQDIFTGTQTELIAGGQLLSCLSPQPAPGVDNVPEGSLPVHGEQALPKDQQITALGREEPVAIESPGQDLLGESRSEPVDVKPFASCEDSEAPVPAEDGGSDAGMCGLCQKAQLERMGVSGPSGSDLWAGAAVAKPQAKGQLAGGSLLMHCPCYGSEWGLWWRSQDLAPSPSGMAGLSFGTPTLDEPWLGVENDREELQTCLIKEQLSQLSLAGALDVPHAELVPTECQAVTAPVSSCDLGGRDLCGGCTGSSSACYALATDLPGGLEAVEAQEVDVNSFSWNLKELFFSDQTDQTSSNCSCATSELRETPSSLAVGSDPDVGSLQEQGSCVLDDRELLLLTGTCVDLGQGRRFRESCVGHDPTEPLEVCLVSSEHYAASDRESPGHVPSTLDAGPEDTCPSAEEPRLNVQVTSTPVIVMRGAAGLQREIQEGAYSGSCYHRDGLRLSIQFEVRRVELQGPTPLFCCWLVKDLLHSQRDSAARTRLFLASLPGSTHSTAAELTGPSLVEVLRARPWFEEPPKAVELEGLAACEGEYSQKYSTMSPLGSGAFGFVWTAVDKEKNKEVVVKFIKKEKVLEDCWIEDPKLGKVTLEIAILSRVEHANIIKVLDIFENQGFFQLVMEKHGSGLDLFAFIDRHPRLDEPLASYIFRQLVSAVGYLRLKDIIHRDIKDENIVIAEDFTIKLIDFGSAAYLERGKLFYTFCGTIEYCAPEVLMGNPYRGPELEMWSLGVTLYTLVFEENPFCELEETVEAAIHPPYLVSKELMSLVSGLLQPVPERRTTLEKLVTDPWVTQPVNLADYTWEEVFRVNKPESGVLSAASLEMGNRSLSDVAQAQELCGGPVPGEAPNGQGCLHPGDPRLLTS
Serine/threonine-protein kinase PAK 5 (Homo sapiens), sequence (Q9P286 whole entry, looked up): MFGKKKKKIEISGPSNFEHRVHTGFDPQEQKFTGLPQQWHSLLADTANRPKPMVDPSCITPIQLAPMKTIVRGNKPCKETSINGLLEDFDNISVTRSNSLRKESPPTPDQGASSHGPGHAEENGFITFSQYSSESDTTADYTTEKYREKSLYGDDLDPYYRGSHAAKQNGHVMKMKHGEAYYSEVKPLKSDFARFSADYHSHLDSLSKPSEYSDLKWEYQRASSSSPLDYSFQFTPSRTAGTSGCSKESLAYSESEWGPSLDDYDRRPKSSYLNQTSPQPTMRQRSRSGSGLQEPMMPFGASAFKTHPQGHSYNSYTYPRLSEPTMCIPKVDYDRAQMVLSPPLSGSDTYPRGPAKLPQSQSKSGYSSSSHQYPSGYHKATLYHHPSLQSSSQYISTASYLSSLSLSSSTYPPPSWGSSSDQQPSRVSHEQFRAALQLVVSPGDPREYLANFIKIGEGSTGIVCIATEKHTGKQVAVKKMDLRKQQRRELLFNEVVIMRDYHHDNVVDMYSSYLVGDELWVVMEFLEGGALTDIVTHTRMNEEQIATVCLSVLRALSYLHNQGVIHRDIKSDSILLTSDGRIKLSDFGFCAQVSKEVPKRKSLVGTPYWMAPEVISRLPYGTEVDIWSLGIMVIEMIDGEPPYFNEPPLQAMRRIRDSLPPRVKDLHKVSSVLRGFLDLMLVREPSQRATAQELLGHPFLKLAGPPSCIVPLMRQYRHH
ALK tyrosine kinase receptor (Homo sapiens), sequence (Q9UM73 19-1620 limits assumed): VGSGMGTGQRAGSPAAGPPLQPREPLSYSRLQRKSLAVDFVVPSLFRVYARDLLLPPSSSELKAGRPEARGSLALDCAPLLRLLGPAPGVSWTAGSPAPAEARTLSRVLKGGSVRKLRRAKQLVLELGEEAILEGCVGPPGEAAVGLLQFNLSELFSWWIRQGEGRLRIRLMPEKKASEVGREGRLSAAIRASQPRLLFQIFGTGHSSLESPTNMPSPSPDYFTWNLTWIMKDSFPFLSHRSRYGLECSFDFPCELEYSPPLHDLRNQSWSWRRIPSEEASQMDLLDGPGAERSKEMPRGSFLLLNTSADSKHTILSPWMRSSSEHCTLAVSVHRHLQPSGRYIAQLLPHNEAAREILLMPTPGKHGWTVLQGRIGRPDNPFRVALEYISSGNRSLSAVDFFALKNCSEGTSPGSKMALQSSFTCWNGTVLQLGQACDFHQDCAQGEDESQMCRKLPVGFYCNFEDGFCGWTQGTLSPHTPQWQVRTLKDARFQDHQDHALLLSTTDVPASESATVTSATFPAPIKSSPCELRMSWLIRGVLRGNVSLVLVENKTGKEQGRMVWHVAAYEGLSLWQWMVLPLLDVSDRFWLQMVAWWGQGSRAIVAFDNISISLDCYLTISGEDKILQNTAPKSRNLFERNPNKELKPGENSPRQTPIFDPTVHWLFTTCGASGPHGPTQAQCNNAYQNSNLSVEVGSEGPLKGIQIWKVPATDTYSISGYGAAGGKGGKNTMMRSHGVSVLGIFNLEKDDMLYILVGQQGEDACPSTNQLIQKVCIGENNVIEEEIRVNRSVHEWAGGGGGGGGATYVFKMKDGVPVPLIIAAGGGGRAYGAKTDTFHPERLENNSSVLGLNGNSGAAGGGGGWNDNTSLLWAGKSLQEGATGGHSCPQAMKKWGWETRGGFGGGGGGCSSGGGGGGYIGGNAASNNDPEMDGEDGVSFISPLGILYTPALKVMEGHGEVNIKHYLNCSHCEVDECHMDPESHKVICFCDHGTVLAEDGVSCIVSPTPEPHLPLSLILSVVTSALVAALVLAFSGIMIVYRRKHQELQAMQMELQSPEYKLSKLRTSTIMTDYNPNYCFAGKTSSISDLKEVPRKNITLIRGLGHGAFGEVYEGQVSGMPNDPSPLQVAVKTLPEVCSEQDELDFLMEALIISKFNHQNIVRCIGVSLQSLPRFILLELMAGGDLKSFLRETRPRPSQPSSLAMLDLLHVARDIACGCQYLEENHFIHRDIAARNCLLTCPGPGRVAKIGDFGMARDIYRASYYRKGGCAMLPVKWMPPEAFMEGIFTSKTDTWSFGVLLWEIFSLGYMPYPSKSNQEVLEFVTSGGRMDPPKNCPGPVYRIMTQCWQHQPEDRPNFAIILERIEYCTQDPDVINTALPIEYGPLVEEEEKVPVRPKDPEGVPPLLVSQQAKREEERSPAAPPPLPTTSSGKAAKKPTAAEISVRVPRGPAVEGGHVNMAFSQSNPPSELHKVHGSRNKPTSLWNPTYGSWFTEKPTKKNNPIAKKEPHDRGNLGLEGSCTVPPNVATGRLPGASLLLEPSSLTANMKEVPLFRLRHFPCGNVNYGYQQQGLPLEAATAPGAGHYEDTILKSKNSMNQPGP
Serine/threonine-protein kinase PAK 2 (Homo sapiens), sequence (Q13177 whole entry): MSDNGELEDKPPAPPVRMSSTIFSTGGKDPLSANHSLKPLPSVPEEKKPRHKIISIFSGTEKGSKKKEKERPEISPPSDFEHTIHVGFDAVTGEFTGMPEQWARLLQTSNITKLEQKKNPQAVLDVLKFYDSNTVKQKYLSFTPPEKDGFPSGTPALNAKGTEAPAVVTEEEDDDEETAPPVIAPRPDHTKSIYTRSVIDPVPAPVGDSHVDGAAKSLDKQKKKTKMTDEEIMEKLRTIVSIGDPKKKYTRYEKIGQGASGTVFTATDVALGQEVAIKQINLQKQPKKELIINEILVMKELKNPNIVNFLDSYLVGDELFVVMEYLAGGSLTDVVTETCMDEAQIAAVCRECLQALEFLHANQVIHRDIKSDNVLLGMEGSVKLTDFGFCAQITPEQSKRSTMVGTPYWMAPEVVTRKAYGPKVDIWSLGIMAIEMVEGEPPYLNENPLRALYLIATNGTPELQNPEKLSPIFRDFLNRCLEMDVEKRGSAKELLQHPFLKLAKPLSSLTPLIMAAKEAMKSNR
Serine/threonine-protein kinase PAK 6 (Homo sapiens), sequence (Q9NQU5 whole entry, looked up, the tested form may be a part): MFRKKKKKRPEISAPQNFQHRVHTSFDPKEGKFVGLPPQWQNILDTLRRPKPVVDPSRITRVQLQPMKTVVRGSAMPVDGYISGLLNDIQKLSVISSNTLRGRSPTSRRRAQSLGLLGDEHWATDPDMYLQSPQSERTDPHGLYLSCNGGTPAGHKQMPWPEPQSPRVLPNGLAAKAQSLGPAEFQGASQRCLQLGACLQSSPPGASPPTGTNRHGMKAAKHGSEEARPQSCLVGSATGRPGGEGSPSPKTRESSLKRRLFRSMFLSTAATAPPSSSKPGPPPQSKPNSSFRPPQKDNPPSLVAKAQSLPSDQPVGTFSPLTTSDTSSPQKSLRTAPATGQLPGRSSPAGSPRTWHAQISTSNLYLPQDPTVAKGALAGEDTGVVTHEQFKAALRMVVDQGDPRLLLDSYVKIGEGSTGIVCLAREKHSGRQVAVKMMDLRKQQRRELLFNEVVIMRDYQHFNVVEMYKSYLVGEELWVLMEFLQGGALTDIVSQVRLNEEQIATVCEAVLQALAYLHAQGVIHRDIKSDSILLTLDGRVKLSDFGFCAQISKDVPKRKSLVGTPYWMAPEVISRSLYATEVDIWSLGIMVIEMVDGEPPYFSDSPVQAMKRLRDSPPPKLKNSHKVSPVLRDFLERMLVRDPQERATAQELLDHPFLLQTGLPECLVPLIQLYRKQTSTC

COc1ccc2c(c1)/C(=C/c1cnc[nH]1)C(=O)N2
residual activity [1]: 70%
residual activity [2]: 19%
residual activity [3]: 46%
residual activity [4]: 98%
residual activity [5]: 53%
residual activity [6]: 81%
residual activity [7]: 44%
residual activity [8]: 63%
residual activity [9]: 81%

N#Cc1cnc2cnc(NCc3cccnc3)cc2c1Nc1ccc(F)c(Cl)c1
residual activity [10]: 80%

COC(=O)[C@@]1(O)C[C@H]2O[C@]1(C)n1c3ccccc3c3c4c(c5c6ccccc6n2c5c31)C(=O)NC4
residual activity [11]: 104% (inactive)
residual activity [12]: 120%
residual activity [13]: 103% (inactive)
residual activity [14]: 95% (inactive)
residual activity [1]: 42%
residual activity [2]: 10%
residual activity [15]: 19%
residual activity [16]: 2%
residual activity [17]: 3%
residual activity [3]: 0%
residual activity [18]: 6%
residual activity [19]: 1%
residual activity [4]: 0%
residual activity [5]: -1%
residual activity [10]: 14%
residual activity [6]: 4%
residual activity [20]: 0%
residual activity [7]: 0%
residual activity [8]: 10%
residual activity [9]: 1%

COc1cc2ncnc(Nc3ccc(Oc4ccccc4)cc3)c2cc1OC
residual activity [10]: 98%

O=C(Nc1cccc(Nc2nccc(Nc3cccc(C(F)(F)F)c3)n2)c1)C1CC1
residual activity [10]: 75%

Cn1c2ccccc2c2c3c(c4c5ccccc5n(CCC#N)c4c21)CNC3=O
residual activity [10]: 93%

CN(C)c1ccc(/C=C2\C(=O)Nc3ccccc32)cc1
residual activity [10]: 86%

CCc1nc(-c2ccc(OC)cc2)[nH]c1-c1ccncc1
residual activity [11]: 116% (inactive)
residual activity [12]: 117%
residual activity [13]: 106% (inactive)
residual activity [14]: 104% (inactive)
residual activity [15]: 107%
residual activity [16]: 110%
residual activity [17]: 111%
residual activity [3]: 100%
residual activity [18]: 111%
residual activity [19]: 105%
residual activity [10]: 128%
residual activity [7]: 69%

CCn1cnc2c(Nc3cccc(Cl)c3)nc(N[C@@H]3CCCC[C@@H]3N)nc21
residual activity [12]: 126%
residual activity [14]: 112% (inactive)
residual activity [1]: 80%
residual activity [2]: 34%
residual activity [16]: 73%
residual activity [17]: 30%
residual activity [3]: 7%
residual activity [18]: 38%
residual activity [19]: 11%
residual activity [4]: 38%
residual activity [5]: 10%
residual activity [10]: 113%
residual activity [6]: 69%
residual activity [20]: 34%
residual activity [7]: 4%
residual activity [8]: 82%
residual activity [9]: 34%

CC(C)N(CCC(=O)c1ccc2ccccc2c1)Cc1ccccc1
residual activity [10]: 126%

COc1ccc(OC)c2c(=S)c3ccccc3[nH]c12
residual activity [10]: 108%

O=C1c2ccccc2-c2nc3nnnn3nc21
residual activity [13]: 116% (inactive)
residual activity [14]: 105% (inactive)
residual activity [1]: 112%
residual activity [15]: 101%
residual activity [16]: 75%
residual activity [18]: 80%
residual activity [19]: 74%
residual activity [4]: 112%
residual activity [5]: 112%
residual activity [20]: 109%
residual activity [7]: 80%

N#CC(C#N)=C(N)/C(C#N)=C/c1ccc(O)cc1
residual activity [10]: 99%

O=C1Nc2ccccc2/C1=C\c1c(Cl)[nH]c2ccccc12
residual activity [10]: 99%

COc1cc(OC)c(/C=C2\C(=O)Nc3ccccc32)c(OC)c1
residual activity [1]: 92%
residual activity [2]: 86%
residual activity [15]: 97%
residual activity [18]: 96%
residual activity [19]: 93%
residual activity [5]: 93%
residual activity [10]: 92%
residual activity [20]: 71%
residual activity [7]: 56%
residual activity [8]: 89%
residual activity [9]: 75%

O=c1cc(N2CCOCC2)oc2c(-c3ccccc3)cccc12
residual activity [10]: 125%

CC(C)(C)c1cc(C=C(C#N)C#N)cc(Br)c1O
residual activity [11]: 117% (inactive)
residual activity [12]: 118%
residual activity [13]: 114% (inactive)
residual activity [14]: 116% (inactive)
residual activity [2]: 53%
residual activity [15]: 125%
residual activity [16]: 104%
residual activity [17]: 113%
residual activity [3]: 100%
residual activity [4]: 111%
residual activity [5]: 96%
residual activity [10]: 80%
residual activity [6]: 44%
residual activity [20]: 106%
residual activity [7]: 73%

N/C(=N\[N+](=O)[O-])N/N=C\c1ccc(-c2cccc([N+](=O)[O-])c2)o1
residual activity [13]: 93% (inactive)
residual activity [14]: 90% (inactive)
residual activity [15]: 98%
residual activity [16]: 95%
residual activity [4]: 82%
residual activity [5]: 70%
residual activity [20]: 85%
residual activity [7]: 71%
residual activity [8]: 85%
residual activity [9]: 69%

O=[N+]([O-])c1ccc(-c2nc(-c3ccc(F)cc3)c(-c3ccncc3)[nH]2)cc1
residual activity [10]: 126%

COc1cc2ncnc(Nc3ccc(OCc4ccccc4)cc3)c2cc1OC
residual activity [12]: 94%
residual activity [13]: 98% (inactive)
residual activity [14]: 89% (inactive)
residual activity [1]: 111%
residual activity [2]: 90%
residual activity [15]: 113%
residual activity [16]: 99%
residual activity [17]: 107%
residual activity [3]: 97%
residual activity [18]: 83%
residual activity [19]: 79%
residual activity [4]: 100%
residual activity [5]: 103%
residual activity [10]: 107%
residual activity [6]: 71%
residual activity [20]: 22%
residual activity [7]: 10%
residual activity [8]: 86%
residual activity [9]: 76%

O=c1[nH]c2ccccc2n1C1CCN(Cc2ccc(-c3nc4cc5[nH]cnc5cc4nc3-c3ccccc3)cc2)CC1
residual activity [11]: 109% (inactive)
residual activity [12]: 116%
residual activity [13]: 111% (inactive)
residual activity [14]: 69% (inactive)
residual activity [1]: 105%
residual activity [2]: 84%
residual activity [15]: 103%
residual activity [16]: 85%
residual activity [17]: 98%
residual activity [3]: 74%
residual activity [18]: 84%
residual activity [19]: 67%
residual activity [4]: 121%
residual activity [5]: 68%
residual activity [10]: 86%
residual activity [6]: 42%
residual activity [20]: 98%
residual activity [7]: 77%
residual activity [8]: 90%
residual activity [9]: 63%

O=C1NC(=O)c2c1c1c3ccccc3n3c1c1c2c2ccccc2n1C1CCC3O1
residual activity [17]: 84%
residual activity [3]: 64%
residual activity [4]: 19%
residual activity [5]: 15%
residual activity [20]: 8%
residual activity [7]: 13%
residual activity [8]: 81%
residual activity [9]: 79%

NC(=O)c1ccc2[nH]c(-c3ccc(Oc4ccc(Cl)cc4)cc3)nc2c1
residual activity [10]: 134%

CCCCc1c(-c2ccc(OC)cc2)[nH]c2nccnc12
residual activity [10]: 102%
